Source: PubChem
NTR1 ag: activates human neurotensin receptor 1 | P30989 | NTR1-U2OS beta-arrestin-GFP spot imaging, agonist mode | activation, % at 20 µM | 330,000 compounds, 0.17% hits;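 active = activation at or above 40% of the spot to cytoplasm intensity ratio, with at least 20 cells analyzed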;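 also: 0% = DMSO without peptide and 100% = 100 nM NTR1 peptide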
m5-HT2A agonist: mouse HTR2A agonism via beta-arrestin recruitment | P35363 | CHO-K1 mHTR2A beta-arrestin complementation, luminescence; percent of 30 µM serotonin response | activation, % at 7.6 µM | 360,000 compounds, 0.66% hits | AID 624169;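 active = activation above a run cutoff, the mean activation of all tested compounds plus 3 SD, cut at about 14% in these data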;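 also: 0% = plate median of compound wells and 100% = 30 µM serotonin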
Granule exo inh: lytic granule exocytosis inhibition; 360,000 compounds, 0.66% hits; TALL-104 LAMP-1 surface exposure, flow cytometry; cells stimulated with thapsigargin and PMA; inhibition, % at 10 µM;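 active = inhibition above about 55%, limit read from the data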
ABHD5 PLIN5 PPI: ABHD5-PLIN5 protein interaction inhibition; Q00G26+Q8WTS1; Split G. princeps luciferase complementation, luminescence, 4 h; inhibition, % at 4 µM; 360,000 compounds, 0.78% hits;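 active = inhibition above the mean inhibition across every tested compound plus 3 SD, cut at about 22% in these data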;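 also: 0% = DMSO only wells and the 100% control is not disclosed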
B2AR ag: human beta-2 adrenergic receptor agonism by FAP | response, % (concentration not given with the values) | Am2.2-beta2AR cells, FAP receptor internalization, flow cytometry | AID 504454 | 340,000 compounds, 0.43% hits | P07550;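 active = response above a set limit, near 3 SD of response in nonfluorescent compounds, cut at about 42% in these data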
Granule exo CP1: blocks lytic granule exocytosis | shares compounds with Granule exo inh | TALL-104 cells, LAMP-1 externalization, flow cytometry; stimulated with PMA plus thapsigargin | inhibition, % at 10 µM | 1,500 compounds, 11% hits | AID 651954; in the data active = inhibition above about 60%;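 also: 0% = stimulated vehicle wells and 100% = unstimulated wells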
* marks the source's active call; other numbers are inactive results. The list is not random: actives were taken first. Their share in the collection is about 2.3%.

Screening COc1ccc(C2=C3C(=O)OCC3Cc3ncn(Cc4ccccc4)c32)cc1 (stereo not drawn) returned NTR1 ag 2, m5-HT2A agonist 1, Granule exo inh 3, ABHD5 PLIN5 PPI 4 and B2AR ag -15.
Screening CCOC(=O)C1CCN(S(=O)(=O)c2cccc3nonc23)CC1 returned NTR1 ag -2, m5-HT2A agonist 1, Granule exo inh 2, ABHD5 PLIN5 PPI -1 and B2AR ag 5.
Screening CCCCNc1c(-c2cccc(-c3ccc(OC)cc3)c2)nc2cc(C)ccn12 returned NTR1 ag 33, m5-HT2A agonist -5, Granule exo inh -3, ABHD5 PLIN5 PPI -16 and B2AR ag 25.
COc1ccc(C(=O)/C=C/C(=O)N(Cc2ccccc2)C(C(=O)NC2CCCCC2)c2ccncc2)c(O)c1 (stereo not drawn) was read as NTR1 ag 5, m5-HT2A agonist -4, Granule exo inh 0, ABHD5 PLIN5 PPI -1 and B2AR ag -9.
Screening COc1ccccc1N(C(=O)c1snc(C(N)=O)c1N)C(C(=O)NCc1ccccc1)c1ccc(C)o1 (stereo not drawn) returned NTR1 ag 2, m5-HT2A agonist 1, Granule exo inh 73*, ABHD5 PLIN5 PPI 8, B2AR ag 8 and Granule exo CP1 -6.
`CCOC(=O)c1c(NC(=O)C(NCCN(C)C)c2ccccc2)sc2c1CCCC2` (stereo not drawn) gave NTR1 ag 8, m5-HT2A agonist -7, Granule exo inh 70*, ABHD5 PLIN5 PPI 9, B2AR ag 10 and Granule exo CP1 46.
`COc1cc(/C=C/C(=O)N2CCN(C(=O)/C=C/c3cc(OC)c(OC)c(OC)c3)CC2)cc(OC)c1OC` gave NTR1 ag 0, m5-HT2A agonist -2, Granule exo inh 17, ABHD5 PLIN5 PPI 0 and B2AR ag -2.
`COc1cc(C(C)=O)ccc1OCCN1CCC(Cc2ccccc2)CC1` gave NTR1 ag 1, m5-HT2A agonist -6, Granule exo inh 56*, ABHD5 PLIN5 PPI 5, B2AR ag -3 and Granule exo CP1 -13.
CCN(CC)S(=O)(=O)c1ccc(N2CCCC2)c(NC(=O)c2ccc(OC)cc2OC)c1 was read as NTR1 ag 0, m5-HT2A agonist -4, Granule exo inh 72*, ABHD5 PLIN5 PPI -4, B2AR ag 6 and Granule exo CP1 -10.
For COc1cc(C)cc(OC)c1OCC(=O)Nc1cc(C)on1 the results were NTR1 ag 0, m5-HT2A agonist 5, Granule exo inh 69*, ABHD5 PLIN5 PPI -8, B2AR ag 1 and Granule exo CP1 -4.
For C[C@@H]1CN([C@H](C)CO)C(=O)c2c(c3ccccc3n2C)-c2ccccc2CO[C@H]1CN(C)S(=O)(=O)c1cn(C)cn1 the results were m5-HT2A agonist 1, Granule exo inh -4 and ABHD5 PLIN5 PPI 4.
`COc1ccc(-c2oc3ncnc(NCCCN4CCOCC4)c3c2-c2ccc(OC)cc2)cc1` gave NTR1 ag 1, m5-HT2A agonist -10, Granule exo inh 63*, ABHD5 PLIN5 PPI 19, B2AR ag 12 and Granule exo CP1 30.
For Cc1ccc(S(=O)(=O)CCC(=O)c2ccc(O)cc2O)cc1 the results were NTR1 ag -1, m5-HT2A agonist 7, Granule exo inh 104*, ABHD5 PLIN5 PPI 9, B2AR ag -1 and Granule exo CP1 44.
Screening COc1ccccc1Nc1nc(N2CCCC2)nc(N2CCOCC2)n1 returned NTR1 ag 3, m5-HT2A agonist 2, Granule exo inh -2, ABHD5 PLIN5 PPI -2 and B2AR ag 1.
Screening CCOC(=O)c1cnc2cc(-c3ccc(Br)cc3)nn2c1C returned NTR1 ag 0, m5-HT2A agonist -2, Granule exo inh -5, ABHD5 PLIN5 PPI 4 and B2AR ag 2.
`COc1ccc(-c2cc(CNc3nc(NCc4ccccc4OC)nc4ccsc34)on2)cc1` gave m5-HT2A agonist 0, Granule exo inh 66*, ABHD5 PLIN5 PPI 10 and Granule exo CP1 52.
For CC(CCN1CCN(c2ccc(F)cc2)CC1)c1ccccc1 (stereo not drawn) the results were NTR1 ag 4, m5-HT2A agonist -11, Granule exo inh 57*, ABHD5 PLIN5 PPI -10, B2AR ag -1 and Granule exo CP1 -12.
`CCNC(=O)C1(C)CCN(Cc2ccc(-c3ccccc3)cc2)C1` (stereo not drawn) gave m5-HT2A agonist -10, Granule exo inh 6 and ABHD5 PLIN5 PPI -5.
